BRCA1 expr up = BRCA1 expression activation; MCF7-BRCA1-FFLuc reporter, luminescence, 48 h; response scale: scaled: vehicle 0%, 10 µM genistein 100%; Potency, µM (doses to about 46.1 µM), for inactives: at the highest dose activation, usual class: activators; 1.1% of 380,000 active; AID 624202; note: nearly all actives have a fitted effect of over 80% in size
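MCF7-BRCA1-FFLuc, 2000 cells/well; 2 h attach, 37 °C/5% CO2; compound 48 h; luciferase substrate 15 min; luminescence end-point. Norm. to genistein 10 microM max activation and DMSO; concentration-response curves fitted.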
B2AR arrestin = agonists driving beta-arrestin recruitment to human beta2-adrenergic receptor; P07550; beta-arrestin recruitment to beta2AR, cell-based reporter; Potency, µM (series often up to 46.1 µM), without a hit: top-dose activation, actives largely listed as activators; 0.02% of 330,000 active;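 note: 0% = DMSO controls and full agonism = EC100 isoproterenol or metaproterenol; nearly all actives have a fitted effect of over 65% in size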
Target sequence (P07550 whole entry, looked up): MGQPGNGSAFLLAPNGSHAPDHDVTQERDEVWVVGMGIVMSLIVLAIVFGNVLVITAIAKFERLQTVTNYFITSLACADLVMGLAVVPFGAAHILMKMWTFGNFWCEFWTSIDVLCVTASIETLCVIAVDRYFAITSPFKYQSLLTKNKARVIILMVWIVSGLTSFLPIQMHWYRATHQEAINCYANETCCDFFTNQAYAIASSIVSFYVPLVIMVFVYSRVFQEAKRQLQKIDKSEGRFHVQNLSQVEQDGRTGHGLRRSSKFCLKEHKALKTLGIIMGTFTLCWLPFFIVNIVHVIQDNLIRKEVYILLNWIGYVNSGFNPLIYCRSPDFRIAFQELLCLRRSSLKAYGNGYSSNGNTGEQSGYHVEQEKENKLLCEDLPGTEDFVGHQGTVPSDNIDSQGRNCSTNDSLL
Mito fusion act = mitochondrial division inhibition or fusion activation. S. cerevisiae fusion-defective mutant growth rescue, CellTiterGlo 48 h. Potency, µM (titrated, usually from 46.1 µM), without a hit: at the top dose growth rescue (activation), usual class: activators. 0.23% of 320,000 active. AID 485298; note: % of control where 0% means no effect; nearly all actives have a fitted effect of over 45% in size
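Growth-rescue viability read-out: after 48 h at the non-permissive 37C in glycerol/ethanol YPEG, yeast mitochondrial fusion mutants are measured by CellTiterGlo luminescence; compounds (23 nl pinned per well) restoring growth score as division inhibitors or fusion activators.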
ERG-DNA inh = ERG Ets/DNA interaction inhibition | 0.028% of 370,000 active | fluorescence polarization, His-ERG Ets domain / labelled DNA | P11308 | Potency, µM (titrated, usually from 76.9 µM), for the others: at the highest dose FP activity, negative = inhibition, actives largely listed as inhibitors; active = well fitted inhibition curve with a large enough effect in the polarisation, with a control signal flat; inconclusive = small, poorly fitted or top-dose-only effect, or effect the other way, or a change in a side signal; inactive = no such curve, though single readings can be large or run the other way; the % refers to the polarisation;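 note: polarization taken with two DNA probes labelled with fluorescein and Texas red; % of control where 0% means no effect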
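His-tagged ERG Ets domain (1 uM in the protein solution; 300mM KCl, 50mM Tris-HCl, 1mM EDTA, 1mM DTT, pH 7.5) received compound, then a probe mix of 5 nM fluorescein-DNA and 100nM Texas-615-DNA. Fluorescence polarization was read for both dyes.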
* marks the source's active call; other numbers are inactive results; u = inconclusive; x = no result given; ! = repeats disagree. Hits are enriched below; roughly 1.2% of the tested compounds scored in any of these assays. Unless noted, calls come from the whole dose curve; as a rule, active = well fitted curve in the direction sought with a large enough effect; inconclusive = small, poorly fitted or top-dose-only effect, or another doubt; inactive = no such curve, though single readings can be large; an effect the other way counts as inactive or inconclusive. Potency is the fitted concentration of half-maximal effect.

SMILES | BRCA1 expr up | B2AR arrestin | Mito fusion act | ERG-DNA inh
Cc1ccc(OCC(=O)NCC2(N3CCN(C)CC3)CCCCC2)cc1C | x | x | x | -1%
COc1ccc(C2CC2C(=O)c2ccccn2)cc1 (stereo not drawn) | 8.9µM* | 0% | 4% | 3%
O=C(C=Cc1ccc2c(c1)OCO2)c1ccccc1 | 55% | x | x | 10%
CCc1nc2oc3ccc(C)cc3c(=O)c2cc1C(=O)OC | 6.3µM* | 0% | 9% | 17%
COc1ccccc1NS(=O)(=O)c1cn(C)c(C)n1 | -7% | x | x | 1%
CCc1nnc(NC(=O)c2cc(C)oc2C)s1 | 5.6µM* | 0% | -4% | -1%
COc1ccccc1OCC(=O)Nc1cccc(-c2nnc(-c3ccco3)o2)c1 | 5µM* | 0% | u | -1%
CSc1ncc(CN2CCCC(C(=O)Nc3ccc(-c4ccco4)cc3)C2)cn1 (stereo not drawn) | 17% | -1% | -1% | 4%
COc1ccc(C)c2sc(=NC(=O)c3ccc(C(C)=O)cc3)n(C)c12 | 0.79µM* | 0% | 0% | -5%
COc1ccc(Cn2c(=O)c3oc4ccccc4c3n(Cc3ccc(Cl)cc3)c2=O)cc1 | x | x | x | 0%
C/C(NC(=O)c1ccccc1F)=C1\C(=O)C[C@@H]2[C@H]1C2(C)C | 11µM* | 0% | 12% | 13%
Cn1cc(CCCC(=O)NCc2ccccc2)c2ccccc21 | -27% | 0% | 9% | -12%
CC(C)(C)OC(=O)N1CCC(c2c(C(=O)NC3CCCCC3)cnn2-c2cccc(F)c2)CC1 | x | x | x | 5%
Cc1cc(NC(=O)CC2CCCC2)ccc1Br | 8.9µM* | 1% | 8% | 11%
CC(=O)c1sc2nc(-c3ccc(C)cc3)c3c(c2c1N)CCCC3 | -50% | -1% | 16µM* | 2%
O=C(Nc1sc(-c2ccccc2)cc1C(=O)O)c1ccccc1 | 11µM* | 0% | 28% | 9%
O=C(NCC1CCCO1)C(c1cccs1)N(Cc1cccs1)C(=O)c1ccc(-c2ccccc2)[nH]1 (stereo not drawn) | -77% | u | 16µM* | -1%
Cc1cc(C(=O)COC(=O)c2ccc(O)cc2)c(C)n1-c1ccccc1F | -3% | 1% | 6% | 1%
Cc1ccc(SCc2cn3ccccc3n2)cc1 | u | 0% | -4% | -8%
CCCCCc1ccc(-c2ccc(OC)cc2)nc1 | 8.9µM* | 0% | 9% | -12%
CC(C)(C)C1CCC(=O)N(CCSc2ccccc2)CC1 (stereo not drawn) | 3.5µM* | -1% | 5% | -3%
Clc1ccc(-c2noc(CN3CCCC3)n2)cc1 | 13µM* | 0% | 3% | 5%
Oc1ccc2[nH]ccc2c1 | -10% | -3% | 5% | 0%
CCc1ccc(N(CC)C(=O)Cn2nc(Cc3cccnc3)c3ccccc3c2=O)cc1 | x | x | x | -2%
Cc1ccc(NC(=O)Nc2ccc3c(c2)OCO3)c(Br)c1 | 1.8µM* | 6% | 2% | 8%
SMILES | BRCA1 expr up | B2AR arrestin | Mito fusion act | ERG-DNA inh
Cc1c(C(=O)N(C)Cc2ccccc2)sc2nc(-c3ccc(F)cc3)cn12 | x | x | x | -4%
COc1ccc(C2NN=C(c3ccc(C)cc3)S2)cc1 (stereo not drawn) | 1.8µM* | 0% | -1% | 5%
CC(C)NC(=O)N1[C@H](c2cccs2)[C@@H](C)C(=O)[C@@H](C)[C@@H]1c1cccs1 | x | x | x | 0%
Cc1cc(C)c(NC(=O)CCCN2C(=O)COc3ccc(C)cc32)c(C)c1 | x | x | x | -2%
COc1ccc2cc3cc(C(=O)NCCCN4CCc5ccccc5C4)sc3nc2c1 | 7.1µM* | -1% | -6% | -6%
CCCNC(=O)c1cc(Cl)c(NC(=O)C2=C(C)OCCS2)cc1OC | 39% | 0% | 12% | 3%
COc1cccc(NC(=O)Cn2cc(C(=O)C3CCCCC3)c3ccccc32)c1 | x | x | x | -4%
Cc1cccc(CSc2ncc(CO)n2Cc2ccc(F)cc2)c1 | 0% | x | x | 4%
Fc1cccc(CSc2nc3ccncc3[nH]2)c1 | u | 0% | 12% | 9%
CC1CCCCN1CCCNC(=O)c1ccc2c(c1)sc1nc(-c3ccc(F)cc3)cn12 (stereo not drawn) | x | x | x | 1%
NNc1ccc(Cl)c(C(=O)O)c1 | 11µM* | 0% | 4% | -21%
COc1ccc(O)c(/C=N/N2CCCCC2)c1 | 10µM* | 0% | -7% | -2%
CN(C)/C=C/C(=O)c1ccc(-n2cccc2)cc1 | 7.9µM* | 0% | -4% | 4%
CC(=O)Nc1ccc(C(=O)OCc2ccc(F)cc2)cc1 | 10% | 0% | u | -8%
Cc1cc(C)n(-c2nnc(NC34CC5CC(CC(C5)C3)C4)nn2)n1 | 2.5µM* | 0% | u | -6%
Clc1ccc(CSc2nnc3ccccn23)c(Cl)c1 | 10µM* | -1% | 3% | x
CCc1ccc(NC(=O)CSc2ccc(-c3ccccn3)nn2)cc1 | -35% | -1% | -11% | 1%
CCOc1ccc2oc(=O)cc(CN3CCN(Cc4ccc(F)cc4)CC3)c2c1 | x | x | x | 1%
O=C1c2ccccc2NC(c2ccccc2O)N1Cc1ccco1 (stereo not drawn) | 15% | x | x | x
Cc1cccc(-n2c(SCC(=O)Nc3ncc(Cl)cc3Cl)nc3ccccc32)c1 | -39% | 0% | 22µM* | 3%
CC(C)CCSc1nc(N)c(C#N)cc1C#N | 22% | 0% | 11µM* | 10%
Oc1ccc(NCc2cccs2)cc1 | -36% | 13µM* | -1% | u
COc1ccc(-c2noc(Cc3cccs3)n2)cc1 | 13µM* | 0% | 1% | 7%
Cc1cccc(-c2noc(CSc3ccccc3)n2)c1 | 3.2µM* | 0% | -3% | 5%
Cc1ccc2c(c1)c(N=Nc1cccc(C(=O)O)c1)c(O)n2C | 95% | 0% | 2% | 10%
SMILES | BRCA1 expr up | B2AR arrestin | Mito fusion act | ERG-DNA inh
O=C(N=C1N=C2C=CC=CN2Cc2ccccc21)c1ccc(S(=O)(=O)N2CCOCC2)cc1 | 10µM* | 0% | -1% | -3%
Clc1cccc(-c2nc3ccc(Cl)cn3c2Cc2ccccc2)c1 | 2% | x | x | x
Cc1cc(/C=N/Nc2ccc([N+](=O)[O-])cn2)c(C)n1-c1ccccc1 | 10µM* | 1% | -4% | -19%
CCOc1cc(C(=S)N2CCOCC2)ccc1OS(=O)(=O)c1ccccc1[N+](=O)[O-] | -5% | 1.2µM* | 12% | -6%
CCc1ccccc1NC(=O)c1ccc2c(c1)nnn2C1CCCC1 | -18% | x | x | -1%
Nc1nc(NCCc2ccccc2)nc(NCc2ccccc2)c1[N+](=O)[O-] | -39% | 0% | 24% | 5%
O=C(/C=C/c1ccc(F)cc1)NCc1cccs1 | 14µM* | -1% | 4% | 7%
O=C(Nc1ccc(Cl)cc1)C1C2CCCCC21 (stereo not drawn) | 2.2µM* | 0% | -3% | -5%
CCOC(=O)c1cc(C#N)c(SC(C(=O)N2CCCCC2)c2ccccc2)nc1C (stereo not drawn) | 15% | x | x | x

Screens from PubChem BioAssay.
